Potency and activity change, negative = inhibition data for 38 compounds are collected here from PubChem BioAssay AID651784 (National Center for Advancing Translational Sciences (NCATS), 2012).

Molecules are shown by their SMILES. Where “and” joins values, the source holds several entries; their conditions need not be identical. Equal entries are not always repeated. Inconclusive results are not listed. Calls of active or inactive are those of the source. Calls follow the shape of the dose curve; as a rule, active = well fitted inhibition curve with a large enough effect; inconclusive = small, poorly fitted or top-dose-only effect; inactive = no such curve, though single readings can be large or run the other way.
Potency is read from the fitted curve at half-maximal effect.

The assay can be described thus: Acumen qHTS Assay for Inhibitors of the mTORC1 Signaling Pathway in MEF (Tsc2-/-, p53-/-) Cells: Hit Validation.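 Also: phospho-rpS6 Ser235/236 immunofluorescence normalized to propidium iodide cell count; nearly all actives have a fitted effect of over 65% in size.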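 As to activity change, negative = inhibition: cells exposed to compound for 24 hours; plate controls were DMSO for no effect and 7.5 nM rapamycin control for full effect.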 The settings on record: Acumen imaging; activity change, negative = inhibition: at 37.3 µM (top of the series). For orientation: In qHTS, concentration-response curves come from the screen itself.
Regarding `COc1ccc(OC)c(Nc2c3c(nc4ccccc24)CCC3)c1`, the Potency was 3.29 µM (active).

As for `COc1ccccc1C1C=C(c2ccc(Cl)cc2)Nc2nc(-c3ccc(Cl)cc3)nn21` (stereo not drawn), the activity change, negative = inhibition is -9.46%.

For `O=C(NC1CCCCC1)/C(=C/c1ccc(Cl)cc1)NC(=O)c1ccccc1`, the activity change, negative = inhibition is -5.63%.

In the case of `COc1ccc(-c2ccc(CCC(=O)O)n2-c2cc(Cl)ccc2O)cc1`, the activity change, negative = inhibition is -7.48%.

`Nc1nc(Nc2ccccc2F)sc1C(=O)c1ccc(Cl)cc1`: the activity change, negative = inhibition was -5.15%.

Consider `Cc1ccc(NC(=O)CCS(=O)(=O)c2ccc3nc(C)sc3c2)cc1`, for which the activity change, negative = inhibition was -65.5%.

On to `COc1cc(C(=O)CC2(O)C(=O)N(Cc3ccccc3Cl)c3ccccc32)cc(OC)c1OC` (stereo not drawn), for which the activity change, negative = inhibition was -2.03%.

In the case of `CCOC(=O)c1c(NC(=O)c2nc(S(C)(=O)=O)ncc2Cl)sc(C(C)=O)c1C`, the Potency was 4.14 µM (active).

As for `CCc1ccc(NC(=O)C2CCCN(S(=O)(=O)c3c(C)noc3/C=C/N(C)C)C2)cc1` (stereo not drawn), the activity change, negative = inhibition is -73.7%.

Turning to `Cc1ccccc1Oc1nc2ccccn2c(=O)c1/C=C(\C#N)c1nc2ccccc2[nH]1`, the activity change, negative = inhibition is 2.47%.

Regarding `O=C(Nc1ccc(F)c(Cl)c1)c1cc(S(=O)(=O)N2CCCc3ccccc32)ccc1F`, the activity change, negative = inhibition is -51.1%.

For `COc1cc(C(=O)n2nc(C)c(Sc3ccc(Cl)cc3)c2C)cc(OC)c1OC`, the activity change, negative = inhibition was -8.63%.

Turning to `Cc1c(C(=O)OCCOc2ccccc2)[nH]c2c1C(=O)CC(c1ccccc1)C2` (stereo not drawn), the Potency was 0.117 µM (active).

As for `CCOC(=O)C(Cc1c[nH]c2ccccc12)NC(=O)COc1ccc(Cl)cc1` (stereo not drawn), the activity change, negative = inhibition is -4.4%.

On to `CCC(=O)C1=C(c2ccc(Cl)cc2)N(C(=O)CC)n2c(C)nnc2S1`, for which the activity change, negative = inhibition was -10.3%.

With `Cc1ccc(S(=O)(=O)c2nnn3c2nc(NCc2cccs2)c2sccc23)cc1`, the activity change, negative = inhibition is -1.4%.

In the case of `CCCCNC(=O)CSc1c2c(nc3ccc(Cl)cc13)CCCC2`, the activity change, negative = inhibition was -28.5%.

Turning to `CCOc1ccc(Nc2nc(-c3cccc(Cl)c3)c3c(n2)-c2ccccc2OC3)cc1`, the activity change, negative = inhibition was 6.48%.

As to `Cc1ccc(NC(=O)CSc2nc(=O)cc(N)n2CCc2ccccc2)cc1`, the activity change, negative = inhibition was -30%.

Consider `Cc1ccc(C)c(Cn2c3ccccc3c3cnn(CC(=O)NC(C)CCc4ccccc4)c(=O)c32)c1` (stereo not drawn), for which the Potency is 7.36 µM (active).

`CC(C)OCc1cc(CN2CCN(c3cccc(C(F)(F)F)c3)CC2)c(O)c2ncccc12`: the Potency is 11.7 µM (active).

For the compound `CCCOCc1cc(CN2CCN(c3ccccc3OC)CC2)c(O)c2ncccc12`, the activity change, negative = inhibition is -93.6%.

Regarding `COc1ccc(S(=O)(=O)NCCc2csc3nc(-c4ccc(Cl)cc4)nn23)cc1C`, the Potency is 11.7 µM (active).

Turning to `O=C(Nc1ccc2oc(-c3ccc4ccccc4c3)nc2c1)c1cc(Br)ccc1Cl`, the Potency is 9.27 µM (active).

For the compound `COc1ccc(N(Cc2ccccc2)C(=O)c2nc(S(C)(=O)=O)ncc2Cl)cc1`, the Potency is 1.85 µM (active).

As for `CCc1ccc(NC(=O)Cn2nc(C(F)(F)F)c3c2CCCC3)cc1`, the activity change, negative = inhibition is -28%.

For the compound `CCOc1ccccc1NC(=O)N(Cc1ccc(F)cc1)C1CCN(CC)CC1`, the activity change, negative = inhibition was -15.8%.

`COC(=O)c1ccccc1NC(=O)CSc1n[nH]c(CC(C)C)n1`: the activity change, negative = inhibition is 5.05%.

Regarding `COc1ccc(-c2nc(C)c(CCNC(=O)c3ccccc3Br)s2)cc1OC`, the activity change, negative = inhibition is -7.02%.

As to `Cc1cc(C)c(/C=C2\C(=O)Nc3ccccc32)[nH]1`, the activity change, negative = inhibition was 0.812% and 7.57%.

Consider `CC[C@H](CO)Nc1nc(NCc2ccccc2)c2ncn(C(C)C)c2n1`, for which the activity change, negative = inhibition is -22.4%.

On to `CC(C)(C)c1ccc(C2NC(=O)c3n[nH]c(-c4cccs4)c32)cc1` (stereo not drawn), for which the activity change, negative = inhibition was -6.84%.

For the compound `COc1ccc(OCc2nc3c4c(-c5ccccc5)c(-c5ccccc5)oc4ncn3n2)cc1`, the activity change, negative = inhibition came out at 3.1%.

With `COc1ccc(CCN2CCC(CNC(=O)c3cnn(-c4cccc(Cl)c4)c3C3CCN(C(=O)OC(C)(C)C)CC3)CC2)cc1`, the Potency is 6.56 µM (active).

Take `O=C(Nc1cccc(NC(=O)c2ccccc2Cl)c1)c1cccc(Br)c1`: the activity change, negative = inhibition was -1.41%.

Turning to `CCC(C)S(=O)(=O)c1oc(-c2cccs2)nc1S(=O)(=O)c1ccccc1` (stereo not drawn), the Potency is 0.927 µM (active).

For the compound `CCCC1=Nc2cc(C(=O)NC3CCCC3)ccc2Sc2ccc(C)cc21`, the Potency was 1.17 µM (active).

`CCN1CCN(c2ccc(NS(=O)(=O)c3c(C)nc4sccn4c3=O)cc2Cl)CC1`: the activity change, negative = inhibition is -78.4%.
